Results on three compounds are retold here after ChEMBL document CHEMBL2218924, “A broad activity screen in support of a chemogenomic map for kinase signalling research and drug discovery” (Biochem J, 2013).

Assay [1] concerns the target T1, Dual specificity tyrosine-phosphorylation-regulated kinase 2 (Homo sapiens) (UniProt Q92630).
T1 sequence (whole entry): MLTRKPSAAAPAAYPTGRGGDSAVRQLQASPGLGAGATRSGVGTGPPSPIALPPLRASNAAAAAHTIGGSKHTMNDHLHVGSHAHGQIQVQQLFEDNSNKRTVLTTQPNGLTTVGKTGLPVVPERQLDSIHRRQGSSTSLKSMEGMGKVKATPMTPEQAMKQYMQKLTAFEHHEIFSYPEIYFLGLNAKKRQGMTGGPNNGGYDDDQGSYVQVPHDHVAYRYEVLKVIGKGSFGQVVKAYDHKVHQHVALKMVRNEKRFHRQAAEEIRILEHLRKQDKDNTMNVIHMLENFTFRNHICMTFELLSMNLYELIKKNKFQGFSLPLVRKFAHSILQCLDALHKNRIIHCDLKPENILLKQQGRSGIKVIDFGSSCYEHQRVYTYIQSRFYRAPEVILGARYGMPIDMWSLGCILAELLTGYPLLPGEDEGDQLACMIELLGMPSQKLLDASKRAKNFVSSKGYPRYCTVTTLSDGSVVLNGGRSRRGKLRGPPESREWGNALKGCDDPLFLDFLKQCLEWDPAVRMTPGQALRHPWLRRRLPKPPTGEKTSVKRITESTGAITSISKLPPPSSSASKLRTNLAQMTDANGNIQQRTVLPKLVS
The conditions noted are these: at 1 µM.

In assay [2] the target is T1, Dual specificity tyrosine-phosphorylation-regulated kinase 2 (Homo sapiens). The conditions noted are these: at 10 µM.
For assay [3], the target named is T2, Ephrin type-A receptor 1 (Homo sapiens) (UniProt P21709).
T2 sequence (whole entry): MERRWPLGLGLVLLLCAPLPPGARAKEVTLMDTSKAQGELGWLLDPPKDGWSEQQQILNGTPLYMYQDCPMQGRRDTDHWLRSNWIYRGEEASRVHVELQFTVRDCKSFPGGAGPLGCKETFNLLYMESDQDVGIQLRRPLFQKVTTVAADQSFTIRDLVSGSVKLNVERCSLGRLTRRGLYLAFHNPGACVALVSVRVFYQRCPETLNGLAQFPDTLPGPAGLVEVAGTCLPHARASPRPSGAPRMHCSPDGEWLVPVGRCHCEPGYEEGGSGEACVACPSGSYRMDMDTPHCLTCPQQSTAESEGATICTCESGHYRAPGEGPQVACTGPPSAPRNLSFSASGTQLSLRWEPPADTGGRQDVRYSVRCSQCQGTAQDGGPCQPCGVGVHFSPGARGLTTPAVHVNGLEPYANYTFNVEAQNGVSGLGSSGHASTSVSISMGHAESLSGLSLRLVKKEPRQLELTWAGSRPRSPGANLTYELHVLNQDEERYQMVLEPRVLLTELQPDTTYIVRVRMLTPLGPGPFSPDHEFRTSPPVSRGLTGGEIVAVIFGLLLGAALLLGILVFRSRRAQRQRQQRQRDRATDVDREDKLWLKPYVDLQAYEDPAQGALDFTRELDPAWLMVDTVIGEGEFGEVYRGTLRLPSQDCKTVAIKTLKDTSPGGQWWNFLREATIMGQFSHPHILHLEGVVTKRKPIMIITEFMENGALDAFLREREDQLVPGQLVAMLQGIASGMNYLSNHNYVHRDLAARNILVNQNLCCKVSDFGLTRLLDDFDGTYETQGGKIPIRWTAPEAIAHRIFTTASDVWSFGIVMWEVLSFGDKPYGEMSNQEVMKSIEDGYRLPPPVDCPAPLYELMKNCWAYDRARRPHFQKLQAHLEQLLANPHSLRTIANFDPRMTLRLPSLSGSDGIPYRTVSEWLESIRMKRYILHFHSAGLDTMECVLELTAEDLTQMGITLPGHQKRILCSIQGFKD
The conditions noted are these: at 1 µM.

In assay [4] the target is T2, Ephrin type-A receptor 1 (Homo sapiens). The conditions noted are these: at 10 µM.
Assay [5] deals with Ephrin type-A receptor 2 (Homo sapiens) (UniProt P29317). The conditions noted are these: at 1 µM.
Assay [6] shares this target. The conditions noted are these: at 10 µM.
Assay [7] concerns the target T3, Ephrin type-A receptor 3 (Homo sapiens) (UniProt P29320).
T3 sequence (whole entry): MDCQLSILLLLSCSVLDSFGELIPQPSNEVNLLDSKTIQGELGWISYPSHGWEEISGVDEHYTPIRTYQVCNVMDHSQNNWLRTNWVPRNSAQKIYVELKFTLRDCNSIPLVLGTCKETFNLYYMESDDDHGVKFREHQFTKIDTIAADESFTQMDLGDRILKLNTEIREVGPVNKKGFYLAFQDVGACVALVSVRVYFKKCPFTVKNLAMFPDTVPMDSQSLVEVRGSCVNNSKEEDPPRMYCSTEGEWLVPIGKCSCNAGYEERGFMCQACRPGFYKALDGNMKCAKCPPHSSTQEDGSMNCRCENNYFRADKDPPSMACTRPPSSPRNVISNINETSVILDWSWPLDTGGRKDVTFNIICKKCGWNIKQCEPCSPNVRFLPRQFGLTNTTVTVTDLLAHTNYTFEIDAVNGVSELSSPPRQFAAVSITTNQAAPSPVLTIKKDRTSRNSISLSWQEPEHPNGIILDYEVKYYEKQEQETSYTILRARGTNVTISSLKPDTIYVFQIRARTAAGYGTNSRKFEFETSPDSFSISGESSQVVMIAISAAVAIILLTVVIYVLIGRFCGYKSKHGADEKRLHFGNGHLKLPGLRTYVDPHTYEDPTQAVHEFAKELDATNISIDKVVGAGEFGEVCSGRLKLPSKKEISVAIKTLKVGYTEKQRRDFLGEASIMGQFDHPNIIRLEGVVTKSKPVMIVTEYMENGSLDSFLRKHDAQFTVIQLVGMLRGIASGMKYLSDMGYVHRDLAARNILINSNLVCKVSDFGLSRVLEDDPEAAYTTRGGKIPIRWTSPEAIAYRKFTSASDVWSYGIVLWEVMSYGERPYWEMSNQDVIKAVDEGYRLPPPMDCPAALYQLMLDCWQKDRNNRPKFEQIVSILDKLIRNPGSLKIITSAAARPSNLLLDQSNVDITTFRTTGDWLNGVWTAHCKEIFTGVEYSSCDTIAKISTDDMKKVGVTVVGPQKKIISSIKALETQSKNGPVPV
The conditions noted are these: at 1 µM.

Assay [8] deals with T3, Ephrin type-A receptor 3 (Homo sapiens). The conditions noted are these: at 10 µM.
The target in assay [9] is Ephrin type-A receptor 5 (Homo sapiens) (UniProt P54756). The conditions noted are these: at 10 µM.
Assay [10] addresses Ephrin type-A receptor 7 (Homo sapiens) (UniProt Q15375). The conditions noted are these: at 10 µM.
Assay [11] concerns the target T4, Ephrin type-A receptor 8 (Homo sapiens) (UniProt P29322).
T4 sequence (whole entry): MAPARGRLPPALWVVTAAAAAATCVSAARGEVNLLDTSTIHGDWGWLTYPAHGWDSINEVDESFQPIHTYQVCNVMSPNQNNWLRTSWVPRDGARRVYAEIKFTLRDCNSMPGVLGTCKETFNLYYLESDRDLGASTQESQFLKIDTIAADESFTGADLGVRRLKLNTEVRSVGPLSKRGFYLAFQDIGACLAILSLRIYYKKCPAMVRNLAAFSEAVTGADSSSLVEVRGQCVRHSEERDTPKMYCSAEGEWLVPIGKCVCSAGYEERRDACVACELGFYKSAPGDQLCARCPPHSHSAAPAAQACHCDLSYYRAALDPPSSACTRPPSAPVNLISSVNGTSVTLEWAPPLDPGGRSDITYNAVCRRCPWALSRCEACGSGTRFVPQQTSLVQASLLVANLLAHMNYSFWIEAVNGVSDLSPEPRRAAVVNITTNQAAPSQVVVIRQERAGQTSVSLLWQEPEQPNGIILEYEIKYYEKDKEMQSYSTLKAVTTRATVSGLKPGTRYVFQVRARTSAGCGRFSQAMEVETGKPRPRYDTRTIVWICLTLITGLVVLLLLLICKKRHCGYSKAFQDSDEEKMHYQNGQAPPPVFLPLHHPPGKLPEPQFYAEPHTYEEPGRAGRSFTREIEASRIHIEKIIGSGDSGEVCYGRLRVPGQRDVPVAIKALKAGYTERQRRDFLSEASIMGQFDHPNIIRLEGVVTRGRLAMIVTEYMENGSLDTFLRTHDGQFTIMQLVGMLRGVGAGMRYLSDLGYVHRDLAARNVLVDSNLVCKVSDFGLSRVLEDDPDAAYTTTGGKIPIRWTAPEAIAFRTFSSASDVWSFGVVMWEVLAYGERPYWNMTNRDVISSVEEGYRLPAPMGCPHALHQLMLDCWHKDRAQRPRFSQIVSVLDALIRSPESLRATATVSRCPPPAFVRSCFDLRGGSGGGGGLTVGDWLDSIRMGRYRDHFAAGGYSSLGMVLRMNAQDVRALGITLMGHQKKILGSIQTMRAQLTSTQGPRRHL
The conditions noted are these: at 1 µM.

The target in assay [12] is T4, Ephrin type-A receptor 8 (Homo sapiens). The conditions noted are these: at 10 µM.
The target of assay [13] is T5, Ephrin type-B receptor 1 (Homo sapiens) (UniProt P54762).
T5 sequence (whole entry): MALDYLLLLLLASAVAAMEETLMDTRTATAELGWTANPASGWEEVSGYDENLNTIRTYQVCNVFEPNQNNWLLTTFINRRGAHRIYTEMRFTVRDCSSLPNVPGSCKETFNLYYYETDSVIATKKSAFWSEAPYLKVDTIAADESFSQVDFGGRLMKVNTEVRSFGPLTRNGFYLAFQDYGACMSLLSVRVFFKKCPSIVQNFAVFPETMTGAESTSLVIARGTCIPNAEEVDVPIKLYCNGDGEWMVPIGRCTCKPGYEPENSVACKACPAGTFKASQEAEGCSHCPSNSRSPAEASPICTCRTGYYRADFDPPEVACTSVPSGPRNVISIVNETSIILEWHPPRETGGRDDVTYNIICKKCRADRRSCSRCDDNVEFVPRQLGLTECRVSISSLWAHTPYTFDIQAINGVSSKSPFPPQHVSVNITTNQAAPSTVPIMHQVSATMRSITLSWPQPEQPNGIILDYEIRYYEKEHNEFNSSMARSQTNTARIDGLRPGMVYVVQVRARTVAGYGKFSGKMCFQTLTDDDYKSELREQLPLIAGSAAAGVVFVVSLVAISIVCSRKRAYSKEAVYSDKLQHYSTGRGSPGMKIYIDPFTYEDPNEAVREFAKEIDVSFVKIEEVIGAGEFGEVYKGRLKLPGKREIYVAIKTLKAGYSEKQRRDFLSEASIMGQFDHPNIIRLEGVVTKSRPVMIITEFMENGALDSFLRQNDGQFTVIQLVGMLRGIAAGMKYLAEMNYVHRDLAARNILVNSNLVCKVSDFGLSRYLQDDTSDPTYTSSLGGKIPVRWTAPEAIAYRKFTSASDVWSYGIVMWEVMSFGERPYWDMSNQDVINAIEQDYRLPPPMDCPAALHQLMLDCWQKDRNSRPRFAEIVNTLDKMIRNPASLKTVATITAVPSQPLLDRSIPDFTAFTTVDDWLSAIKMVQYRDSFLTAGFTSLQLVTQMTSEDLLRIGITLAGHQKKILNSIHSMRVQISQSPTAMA
The conditions noted are these: at 1 µM.

The target of assay [14] is T6, Serine/threonine-protein kinase 17A (Homo sapiens) (UniProt Q9UEE5).
T6 sequence (whole entry): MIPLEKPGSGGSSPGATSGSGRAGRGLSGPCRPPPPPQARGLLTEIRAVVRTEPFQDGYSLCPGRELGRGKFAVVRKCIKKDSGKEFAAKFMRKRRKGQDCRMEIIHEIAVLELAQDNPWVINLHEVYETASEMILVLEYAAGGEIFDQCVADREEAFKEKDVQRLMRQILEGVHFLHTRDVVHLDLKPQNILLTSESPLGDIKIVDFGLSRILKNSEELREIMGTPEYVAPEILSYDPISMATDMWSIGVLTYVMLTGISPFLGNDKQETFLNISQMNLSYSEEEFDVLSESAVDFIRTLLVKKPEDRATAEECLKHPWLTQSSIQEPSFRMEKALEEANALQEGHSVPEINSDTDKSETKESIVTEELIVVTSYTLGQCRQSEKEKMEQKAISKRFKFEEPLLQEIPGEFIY
The conditions noted are these: at 10 µM.

Assay [15] deals with Ephrin type-A receptor 4 (Homo sapiens) (UniProt P54764). The conditions noted are these: at 10 µM.
In assay [16] the target is Ephrin type-A receptor 5 (Homo sapiens) (UniProt P54756). The conditions noted are these: at 1 µM.
Assay [17] deals with Ephrin type-A receptor 7 (Homo sapiens) (UniProt Q15375). The conditions noted are these: at 1 µM.
Ephrin type-A receptor 7 (Homo sapiens), sequence (Q15375 28-998 limits assumed): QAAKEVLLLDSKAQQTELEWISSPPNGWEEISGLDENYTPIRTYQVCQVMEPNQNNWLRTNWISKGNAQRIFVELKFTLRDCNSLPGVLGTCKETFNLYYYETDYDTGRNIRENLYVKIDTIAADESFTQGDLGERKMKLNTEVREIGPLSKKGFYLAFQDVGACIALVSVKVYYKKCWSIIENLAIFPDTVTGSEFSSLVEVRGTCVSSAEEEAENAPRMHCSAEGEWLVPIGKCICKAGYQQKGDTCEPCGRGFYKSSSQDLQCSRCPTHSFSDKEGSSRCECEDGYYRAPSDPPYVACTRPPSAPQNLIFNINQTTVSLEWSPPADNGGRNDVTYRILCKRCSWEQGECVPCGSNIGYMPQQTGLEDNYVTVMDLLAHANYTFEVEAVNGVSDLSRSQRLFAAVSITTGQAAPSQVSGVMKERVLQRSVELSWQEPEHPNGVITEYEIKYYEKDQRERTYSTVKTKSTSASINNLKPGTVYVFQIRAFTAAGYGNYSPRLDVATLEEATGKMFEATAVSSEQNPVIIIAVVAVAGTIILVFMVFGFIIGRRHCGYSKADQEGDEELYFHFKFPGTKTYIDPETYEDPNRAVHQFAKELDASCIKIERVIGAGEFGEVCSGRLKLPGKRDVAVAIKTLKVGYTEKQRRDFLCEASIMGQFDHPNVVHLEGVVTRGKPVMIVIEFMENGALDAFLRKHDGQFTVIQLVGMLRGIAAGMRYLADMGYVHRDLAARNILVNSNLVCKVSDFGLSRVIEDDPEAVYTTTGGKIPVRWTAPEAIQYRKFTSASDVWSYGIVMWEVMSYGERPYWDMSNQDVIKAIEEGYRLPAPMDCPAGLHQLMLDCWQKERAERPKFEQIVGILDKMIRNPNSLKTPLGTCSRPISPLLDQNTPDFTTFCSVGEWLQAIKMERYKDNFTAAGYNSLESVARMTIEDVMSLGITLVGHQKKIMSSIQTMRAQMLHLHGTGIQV

Ephrin type-A receptor 2 (Homo sapiens), sequence (P29317 whole entry): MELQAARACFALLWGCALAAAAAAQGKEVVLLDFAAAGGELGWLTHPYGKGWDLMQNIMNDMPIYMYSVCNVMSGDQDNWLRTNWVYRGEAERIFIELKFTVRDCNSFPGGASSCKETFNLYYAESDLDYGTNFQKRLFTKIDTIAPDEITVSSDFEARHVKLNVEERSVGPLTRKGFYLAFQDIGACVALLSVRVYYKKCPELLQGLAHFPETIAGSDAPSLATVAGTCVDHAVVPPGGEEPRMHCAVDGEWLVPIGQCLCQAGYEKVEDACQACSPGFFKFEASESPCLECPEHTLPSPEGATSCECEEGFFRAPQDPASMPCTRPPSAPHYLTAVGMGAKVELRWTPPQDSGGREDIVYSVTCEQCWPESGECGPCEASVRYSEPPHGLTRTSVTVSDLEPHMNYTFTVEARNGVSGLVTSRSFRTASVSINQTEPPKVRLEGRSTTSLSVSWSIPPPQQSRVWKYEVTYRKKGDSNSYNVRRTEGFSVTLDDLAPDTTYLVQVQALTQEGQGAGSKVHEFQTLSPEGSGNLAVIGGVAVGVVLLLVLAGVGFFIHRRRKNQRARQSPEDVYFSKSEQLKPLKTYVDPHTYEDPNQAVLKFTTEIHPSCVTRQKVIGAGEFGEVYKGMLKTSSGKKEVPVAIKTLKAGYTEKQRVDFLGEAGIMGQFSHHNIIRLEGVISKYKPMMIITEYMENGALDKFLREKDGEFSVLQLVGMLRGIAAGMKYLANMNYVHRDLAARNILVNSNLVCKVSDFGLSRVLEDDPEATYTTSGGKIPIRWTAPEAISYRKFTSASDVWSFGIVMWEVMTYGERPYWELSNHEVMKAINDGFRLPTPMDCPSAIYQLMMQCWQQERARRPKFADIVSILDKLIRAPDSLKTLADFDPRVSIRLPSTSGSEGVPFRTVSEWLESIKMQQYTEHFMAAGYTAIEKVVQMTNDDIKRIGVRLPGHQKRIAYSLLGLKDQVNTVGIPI
Ephrin type-A receptor 5 (Homo sapiens), sequence (P54756 whole entry): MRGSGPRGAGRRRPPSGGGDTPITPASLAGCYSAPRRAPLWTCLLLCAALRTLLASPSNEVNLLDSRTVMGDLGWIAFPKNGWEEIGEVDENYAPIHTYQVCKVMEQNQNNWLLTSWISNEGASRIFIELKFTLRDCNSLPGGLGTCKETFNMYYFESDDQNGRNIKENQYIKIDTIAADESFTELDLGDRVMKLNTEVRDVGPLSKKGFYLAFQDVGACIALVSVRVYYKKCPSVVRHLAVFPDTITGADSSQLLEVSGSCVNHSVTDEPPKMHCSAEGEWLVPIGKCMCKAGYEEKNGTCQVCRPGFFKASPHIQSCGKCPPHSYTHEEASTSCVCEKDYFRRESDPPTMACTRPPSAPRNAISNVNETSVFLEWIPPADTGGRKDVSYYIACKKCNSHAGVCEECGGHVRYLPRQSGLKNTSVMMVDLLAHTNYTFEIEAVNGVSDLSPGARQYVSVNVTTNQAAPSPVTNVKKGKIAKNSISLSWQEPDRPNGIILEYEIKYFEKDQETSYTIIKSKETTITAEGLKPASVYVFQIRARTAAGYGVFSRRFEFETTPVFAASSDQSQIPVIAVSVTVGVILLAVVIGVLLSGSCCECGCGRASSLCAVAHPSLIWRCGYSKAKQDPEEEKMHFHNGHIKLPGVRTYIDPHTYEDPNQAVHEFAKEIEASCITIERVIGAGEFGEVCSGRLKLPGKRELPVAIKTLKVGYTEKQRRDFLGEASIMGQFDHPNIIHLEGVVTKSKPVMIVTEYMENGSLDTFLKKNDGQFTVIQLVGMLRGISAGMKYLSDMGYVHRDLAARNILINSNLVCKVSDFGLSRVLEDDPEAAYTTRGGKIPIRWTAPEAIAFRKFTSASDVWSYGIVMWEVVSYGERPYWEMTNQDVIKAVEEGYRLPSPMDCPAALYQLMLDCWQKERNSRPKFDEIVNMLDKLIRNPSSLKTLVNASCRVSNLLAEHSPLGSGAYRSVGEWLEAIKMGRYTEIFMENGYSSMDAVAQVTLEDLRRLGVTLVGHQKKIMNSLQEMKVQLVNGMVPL
Ephrin type-A receptor 4 (Homo sapiens), sequence (P54764 whole entry): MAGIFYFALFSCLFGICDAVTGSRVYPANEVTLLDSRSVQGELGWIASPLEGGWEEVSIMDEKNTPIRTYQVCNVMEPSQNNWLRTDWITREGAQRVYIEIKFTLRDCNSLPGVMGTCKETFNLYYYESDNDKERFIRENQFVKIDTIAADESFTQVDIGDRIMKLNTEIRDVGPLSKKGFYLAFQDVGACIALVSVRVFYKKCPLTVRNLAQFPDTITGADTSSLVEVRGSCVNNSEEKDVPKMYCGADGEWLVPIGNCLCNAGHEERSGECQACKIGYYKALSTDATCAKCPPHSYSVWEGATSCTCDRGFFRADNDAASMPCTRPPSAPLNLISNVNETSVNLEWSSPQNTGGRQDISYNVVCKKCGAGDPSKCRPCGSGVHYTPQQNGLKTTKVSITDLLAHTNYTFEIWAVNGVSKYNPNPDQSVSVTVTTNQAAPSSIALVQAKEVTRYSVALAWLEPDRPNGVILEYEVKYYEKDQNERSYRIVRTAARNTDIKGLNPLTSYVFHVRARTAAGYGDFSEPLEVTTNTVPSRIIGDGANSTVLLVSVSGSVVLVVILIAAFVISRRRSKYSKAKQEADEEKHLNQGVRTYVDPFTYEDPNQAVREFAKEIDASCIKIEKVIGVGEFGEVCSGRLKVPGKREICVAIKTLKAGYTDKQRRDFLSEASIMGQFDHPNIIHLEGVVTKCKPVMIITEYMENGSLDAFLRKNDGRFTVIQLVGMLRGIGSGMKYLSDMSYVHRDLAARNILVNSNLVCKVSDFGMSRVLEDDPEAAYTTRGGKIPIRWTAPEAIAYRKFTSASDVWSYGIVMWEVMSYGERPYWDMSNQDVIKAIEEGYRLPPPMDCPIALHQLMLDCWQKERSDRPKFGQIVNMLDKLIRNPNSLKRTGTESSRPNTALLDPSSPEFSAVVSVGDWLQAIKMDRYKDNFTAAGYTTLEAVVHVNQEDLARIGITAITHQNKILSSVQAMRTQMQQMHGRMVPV

Usually residual activity stands for the signal under treatment as a percentage of the control signal. Consider `Cc1cncc2cccc(S(=O)(=O)N3CCCN(C(=O)CN)C[C@H]3C)c12`, for which the residual activity in assay [1] stood at 91%; in [2], 94%; in [3], 54%; in assay [4], 7%; in [5], 92%; in [6] it was 56%. Moreover, the residual activity in [7] stood at 96%; in [8] it was 50%; in assay [9] it was 83%; in assay [10], 66%; in assay [11], 98%; in assay [12], 85%. Further, in [13], the residual activity is 75%.

Turning to `CN(C)CCCn1cc(C2=C(c3c[nH]c4ccccc34)C(=O)NC2=O)c2ccccc21`, the residual activity was 46% in [14]; 37% in [4]; 102% in assay [5]; 68% in [6]; 109% in [7]; 82% in assay [8]. The residual activity in assay [15] was 82%; in assay [16] it was 123%; in assay [9] it was 103%; in [17] it was 108%; in assay [10], 87%; in assay [11], 120%. Besides, the residual activity in [12] is 106%.

For `CC(=O)c1ccc(N2CCOCC2)cc1O`, the residual activity in assay [1] worked out at 108%; in [2] it was 92%; in [3], 94%; in [4], 110%; in [5] it was 102%; in assay [7] it was 107%. Also, the residual activity worked out at 94% in assay [8]; 104% in assay [15]; 101% in [9]; 101% in [17]; 90% in assay [10]; 100% in [11]. In addition, the residual activity in [12] and in assay [13] was 93% each time.
